Assay results published in PubChem BioAssay (NCATS).
Results filed as inconclusive are left out. A call without a number means that no potency is given here. Calls of active or inactive are those of the source. Calls follow the shape of the dose curve; as a rule, active = well fitted inhibition curve with a large enough effect; inconclusive = small, poorly fitted or top-dose-only effect; inactive = flat fitted curve, though single readings scatter.

Tests used:
Assay in all cases: qHTS profiling for inhibitors of Plasmodium falciparum proliferation (AID 504749); also: nearly all actives have a fitted effect of over 60% in size
Details in all cases: P. falciparum in erythrocytes, SYBR Green DNA, 72 h; series mostly up to 28.7 µM
[1] = tested on: DIV14
Summary of the method: (§1)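 SYBR Green fluorescence (ex 485 nm, em 535 nm) reports parasite DNA after 72 h compound exposure of infected red cells at 0.3% parasitemia, 2.5% hematocrit; signal normalized to 0.29 uM artemisinin and vehicle wells.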

[2] = tested on: DIV17
Summary of the method: as §1

[3] = tested on: DIV30
Summary of the method: as §1

[4] = tested on: Dd2
Summary of the method: as §1

[5] = tested on: ECU
Summary of the method: as §1

[6] = tested on: FAB9
Summary of the method: as §1

[7] = tested on: GB4
Summary of the method: as §1

[8] = tested on: HB3
Summary of the method: as §1

[9] = tested on: ICS
Summary of the method: as §1

[10] = tested on: JCK
Summary of the method: as §1

[11] = tested on: N140
Summary of the method: as §1

[12] = tested on: P93_24
Summary of the method: as §1

[13] = tested on: P94_40
Summary of the method: as §1

[14] = tested on: PAD
Summary of the method: as §1

[15] = tested on: PC15
Summary of the method: as §1

[16] = tested on: PC26
Summary of the method: as §1

[17] = tested on: PC49
Summary of the method: as §1

[18] = tested on: SC27B
Summary of the method: as §1

[19] = tested on: TAB109
Summary of the method: as §1

[20] = tested on: TAB113
Summary of the method: as §1
Potency is read from the fitted curve at half-maximal effect.

SMILES	Potency [1]	Potency [2]	Potency [3]	Potency [4]	Potency [5]	Potency [6]	Potency [7]	Potency [8]	Potency [9]	Potency [10]	Potency [11]	Potency [12]	Potency [13]	Potency [14]	Potency [15]	Potency [16]	Potency [17]	Potency [18]	Potency [19]	Potency [20]
CCNC(=O)N1CCN(CCCC(c2ccc(F)cc2)c2ccc(F)cc2)CC1	7.57 µM (active)	13.5 µM (active)	6.75 µM (active)	2 µM (active)	2.51 µM (active)	3.98 µM (active)	10.7 µM (active)	4.47 µM (active)	2.82 µM (active)	10 µM (active)	2.82 µM (active)	2 µM (active)	2.82 µM (active)	3.55 µM (active)	3.55 µM (active)	4.78 µM (active)	0.891 µM (active)	2 µM (active)	2.24 µM (active)	2.24 µM (active)
Cc1ccc(Cl)c(Nc2ccccc2C(=O)O)c1Cl	inactive	inactive	inactive	inactive	inactive	inactive	inactive	inactive	inactive	inactive	inactive	inactive	inactive	inactive	inactive	inactive	inactive	inactive	inactive	inactive
O=c1[nH]c(=O)n([C@H]2C[C@H](O)[C@@H](CO)O2)cc1Br	inactive	inactive	inactive	inactive	inactive	inactive	inactive	inactive	inactive	inactive	inactive	inactive	inactive	inactive	inactive	inactive	inactive	inactive	inactive	inactive
CCN(Cc1ccncc1)C(=O)C(CO)c1ccccc1 (stereo not given)	inactive	inactive	inactive	inactive	inactive	inactive	inactive	inactive	inactive	inactive	inactive	inactive	inactive	inactive	inactive	inactive	inactive	inactive	inactive	inactive
NC(Cc1ccc(Cl)cc1)C(=O)O (stereo not given)	inactive	inactive	inactive	inactive	inactive	inactive	inactive	inactive	inactive	inactive	inactive	inactive	inactive	inactive	inactive	inactive	inactive	inactive	inactive	inactive
CCN1CCc2nc(N)oc2CC1	inactive	inactive	inactive	inactive	inactive	inactive	inactive	inactive	inactive	inactive	inactive	inactive	inactive	inactive	inactive	inactive	inactive	inactive	inactive	inactive
CC(=O)OCC1=C(C(=O)O)N2C(=O)[C@@H](NC(=O)Cc3cccs3)[C@H]2SC1	inactive	inactive	inactive	inactive	inactive	inactive	inactive	inactive	inactive	inactive	inactive	inactive	inactive	inactive	inactive	inactive	inactive	inactive	inactive	inactive
CN=C(NC#N)NCCSCc1nc[nH]c1C	inactive	inactive	inactive	inactive	inactive	inactive	inactive	inactive	inactive	inactive	inactive	inactive	inactive	inactive	inactive	inactive	inactive	inactive	inactive	inactive
CCCCNC(=O)NS(=O)(=O)c1ccc(C)cc1	inactive	inactive	inactive	inactive	inactive	inactive	inactive	inactive	inactive	inactive	inactive	inactive	inactive	inactive	inactive	inactive	inactive	inactive	inactive	inactive
CCO/C([O-])=N/c1c[n+](N2CCOCC2)no1	inactive	inactive	inactive	inactive	inactive	inactive	inactive	inactive	inactive	inactive	inactive	inactive	inactive	inactive	inactive	inactive	inactive	inactive	inactive	inactive
Cc1scc2c1N(C(=O)CN1CCN(C)CC1)c1ccccc1NC2=O	inactive	inactive	inactive	inactive	inactive	inactive	inactive	inactive	inactive	inactive	inactive	inactive	inactive	inactive	inactive	inactive	inactive	inactive	inactive	inactive
CC(=O)Oc1cc(C(C)C)c(OCCN(C)C)cc1C	inactive	inactive	inactive	inactive	inactive	inactive	inactive	inactive	inactive	inactive	inactive	inactive	inactive	inactive	inactive	inactive	inactive	inactive	inactive	inactive
